# From PubChem BioAssay
# The source made the active and inactive calls. The rule behind the calls is not given here.
# Test: inhibition of Brca1/Bard1 split-luciferase complementation, confirmation, counter-screen for Mdm2/MdmX interaction inhibitor project, luminescence, single concentration (AID 504668)
# Conditions: Brca1/Bard1 bimolecular luciferase complementation counterscreen, at 8 µM, hits give high values
row,Compound,inhibition
1,Cc1ccc(C(c2cc(Cl)c3cccnc3c2O)N2CCN(C)CC2)cc1 (stereo not given),32.5% (active)
2,O=C(Nc1cccc([N+](=O)[O-])c1)c1cc2ccccc2cc1O,31% (active)
3,COc1ccc(C(=O)N/N=C/c2cc(Br)ccc2O)cc1OC,29.6% (active)
4,CCN(CC)CCCNC(=O)c1ccc2c(Cl)c3c(nc2c1)CCCC3,30.8% (active)
5,Cc1ccc(S(=O)(=O)c2nc(S(=O)(=O)c3ccccc3)sc2N2CCN(C)CC2)cc1,23.7% (active)
6,O=C(Nc1nc(-c2ccccn2)cs1)c1ccccc1-n1cnnn1,29.6% (active)
7,O=C1N(c2ccccc2)C[C@@H]2C[C@@H](c3cc4ccccc4o3)N3CCC[C@@]123,35.1% (active)
8,CN(Cc1ccccc1)C(=O)c1ccc(NC(=O)C2CCN(C(=O)OC(C)(C)C)CC2)cc1,31.6% (active)
9,Cn1c(C(=O)NCc2cccs2)cc2oc3ccccc3c21,27.7% (active)
10,CC[C@]1(C(=O)OC)[C@H]2C(=O)N(Cc3ccccc3)C(=O)[C@H]2[C@H]2CN=C(SCc3ccccc3)N21,35.8% (active)
11,O=C(Cc1ccccc1)N/N=C/c1cc(Br)cc(Cl)c1O,29.2% (active)
12,COc1cc(NC(=S)NC(=O)c2ccc(C(C)(C)C)cc2)ccc1NC(=O)c1cccs1,27.7% (active)
13,CC(=O)Oc1c(-c2ccc(Br)o2)oc2ccccc2c1=O,29.9% (active)
14,CN(C)C=Nc1ncc2c([nH]c3ccccc32)c1C#N,23% (active)
15,Cc1ccc(C(C)C)cc1OCC(=O)Nc1nnc(C2CC2)s1,33.4% (active)
16,Nc1nonc1-n1nnc(C(=O)N/N=C/c2cc(Cl)ccc2O)c1CN1CCCCCC1,32.2% (active)
17,CCS(=O)(=O)c1nnnn1-c1ccccc1S(C)(=O)=O,34.3% (active)
18,Cc1cc(SCC(=O)N/N=C/c2ccc(O)cc2O)nc2ccccc12,32.4% (active)
19,c1ccc(-[n+]2nc(Nc3cccc4ccccc34)sc2-c2c3ccccc3cc3ccccc23)cc1,23.6% (active)
20,CCN(C[C@H]1N[C@@](CC)(C(=O)OC)[C@H]2C(=O)N(Cc3ccccc3)C(=O)[C@@H]12)S(=O)(=O)c1ccc(-c2ccccc2)cc1,34% (active)

row,Compound,inhibition
1,CC(C)c1cccc(O)c(=O)c1,27.6% (active)
2,Cc1nn2c(NCc3ccccn3)cc(C(C)C)nc2c1-c1ccccc1,28.7% (active)
3,COc1ccc(/C=c2/sc3n(c2=O)C(c2ccccc2OC)C2=C(N=3)c3ccccc3CC2)cc1O (stereo not given),29.6% (active)
4,c1ccc(-c2noc(-c3ccc4ccccc4c3)n2)nc1,27% (active)
5,C[C@@]12C(=O)Nc3cc(Cl)ccc3C(=O)N1[C@H]1c3cc(Br)ccc3OC[C@@H]1[C@@H]2c1ccccc1,30.8% (active)
6,Oc1ccc(N=Nc2ccccc2C(F)(F)F)c2cccnc12,23.3% (active)
7,C=CCn1c(SCC(=O)Nc2ccc(F)cc2F)nc2c([nH]c3ccccc32)c1=O,26.8% (active)
8,CC(NC(=O)CN(c1cccc(C(F)(F)F)c1)S(=O)(=O)c1ccc(Cl)c([N+](=O)[O-])c1)c1ccccc1 (stereo not given),35.1% (active)
9,COc1cc(/C=C/c2ccc3cccc(O)c3n2)cc(OC)c1OC,27.2% (active)
10,CCOc1ccc(/C=C/C(O)=C2/C(=O)NC3(C)CC2c2ccccc2O3)cc1OC (stereo not given),23.4% (active)
11,CC(C)(C)c1cc(NCCCn2ccnc2)n2ncc(-c3ccc(Cl)cc3)c2n1,34.9% (active)
12,O=[N+]([O-])c1cc(-c2nc(-c3ccncc3)no2)ccc1Cl,23.3% (active)
13,COc1ccc(C)cc1Nc1n[n+](-c2ccccc2)c(-c2c(OC)ccc3ccccc23)s1,29% (active)
14,C=CCn1c(CNc2ccc(C)cc2)nnc1SCC(=O)N/N=C/c1ccc(O)cc1O,35.6% (active)
15,N=c1c(S(=O)(=O)c2ccc(Cl)cc2)cc2c(=O)n3ccccc3nc2n1CCc1ccccc1,24.9% (active)
16,Cc1cc(NC(=O)c2ccc(F)cc2F)n(-c2nc3ccccc3[nH]2)n1,29.6% (active)
17,O=C(c1ccc(Br)cc1)C(CN1CCOCC1)c1ccccc1 (stereo not given),24.6% (active)
18,N#Cc1c(-c2ccccc2)c(-c2ccccc2)nn(CC(=O)NNC(=O)Nc2ccc(Cl)c(Cl)c2)c1=O,35.9% (active)
19,Cc1csc2nc(O)c(C(=O)NC3CCCCC3)c(=O)n12,35% (active)
20,O=C1c2ccccc2NC(c2ccc(-c3ccc(Br)cc3)o2)N1O (stereo not given),31% (active)
